# Screening results deposited in PubChem BioAssay by The Scripps Research Institute Molecular Screening Center.
# Shown is part of a subset that was picked to be rich in hits.
# TTR transcr act: increases transthyretin transcription; SH-SY5Y TTR promoter Gaussia luciferase, luminescence; 100% = recombinant luciferase protein wells; actives 1.3% (n = 92,000); activation, % at 16.7 µM;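 active means activation above the mean of all tested compounds plus 3 SD, cut at about 9.5% in these data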;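 further: cells exposed to compounds for one day before reading; 0% = median of all test compound wells on the plate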
# TTR inh HuH7: decreases TTR transcription in HuH7 cells in activator counter-screen; actives 4% (n = 1,100); inhibition, % at 16.7 µM; HuH7 TTR promoter-Gaussia luciferase reporter, luminescence; shares compounds with TTR transcr act; AID 1117279;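 active means average inhibition above the solvent-only control wells' mean plus 3 SD, cut at about 15% in these data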;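 further: 0% = cells with DMSO only and 100% = cells with inhibitor control FD; inhibitors lower well luminescence so higher value means more inhibition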
# TTR up confirm: confirmation of human transthyretin transcription activators | 1,100 tested, under 10 active | shares compounds with TTR transcr act | activation, % at 16.7 µM | SHSY5Y TTR promoter Gaussia luciferase, luminescence; 100% = purified Lucia enzyme wells, no cells;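 active means mean activation above a set limit taken from the earlier primary screen, cut at about 11% in these data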;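 further: 0% = DMSO-treated cells and 100% = recombinant Lucia luciferase without cells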
# * marks the source's active call; other numbers are inactive results.
SMILES,TTR transcr act,others
Cc1cc(C(F)F)n2nc(C(=O)O)nc2n1,0.4,
CC(C)c1cccc(O)c(=O)c1,10.1*,TTR inh HuH7=-7.2;TTR up confirm=-0.9
COc1cc(NC(=O)c2ccccc2Cl)ccc1NC(=O)c1ccco1,-1.6,
COc1cc(NC(=O)c2ccccc2OCc2ccccc2)cc(OC)c1OC,-1.2,
CN(C)CCCNC(=O)c1ccc(Cl)c(S(=O)(=O)N(C)c2ccccc2)c1,3.3,
C[C@@H](NC(=O)c1nc[nH]c1C(=O)NCC(=O)OC(C)(C)C)c1ccccc1,3.9,
COC(=O)c1cnc(NNC(=O)c2ccc([N+](=O)[O-])cc2)nc1C(F)(F)F,4.1,
Nc1ncnc(N2CCOCC2)c1N,0.3,
O=C(Cc1ccc(F)cc1)N1CCC(CC2CC(c3cccc(Br)c3)=NO2)(C(=O)NCC2CCCCC2)CC1 (stereo not given),-2.3,
O=C(c1cccc(C(F)(F)F)c1)N1CCC(=O)N(C(CO)Cc2ccccc2)CC1 (stereo not given),1.2,
COc1ccc(CN(CC2CCCO2)C(=O)c2cc3sccc3n2C)c(OC)c1 (stereo not given),-2.6,
CC1=C(C(=O)N2CCOCC2)CC(CC(=O)NCCc2ccccn2)C(=O)N1CCC1=CCCCC1 (stereo not given),-1.1,
Cn1c(=O)cc(SCC(=O)NCC2CCCO2)c2ccccc21 (stereo not given),2.7,
COc1cccc2cc(C(C)N(CCCN3CCOCC3)C(=S)Nc3ccccc3C)oc12 (stereo not given),14.0*,TTR inh HuH7=-6.1;TTR up confirm=-0.8
COCC(=O)Nc1cc(=O)n(C)c(=O)n1C,10.9*,TTR inh HuH7=-1.4;TTR up confirm=-1.0
CC1(C)C(CO)=CC(=O)C2=C1SCC(=O)N2,11.3*,TTR inh HuH7=-9.2;TTR up confirm=0.3
S=c1[nH]nc(-c2cc(-c3ccccc3)n[nH]2)n1/N=C/C=C/c1ccccc1,3.9,
COc1ccc2c(c1)C[C@@H](CON1C(C)(C)CCCC1(C)C)N2S(=O)(=O)c1ccc(C)cc1,1.2,
O=C1CCC[C@H]2C[C@H](NCc3ccco3)CC[C@]23CCCN13,0.4,
COC(=O)[C@]12C[C@H](CC(=O)NCc3ccc(C)o3)C(=O)N(CCc3ccc(OC)c(OC)c3)C1=C[C@H](COCc1ccccc1)O[C@@H]2C,1.0,
CCN1CCN(c2nc3sc4c(c3c3ncnn23)CC(C)CC4)CC1 (stereo not given),11.4*,TTR inh HuH7=-30.9;TTR up confirm=-0.2
O=C(NCc1ccco1)OC1CCC12CCC(c1ccccc1)CC2 (stereo not given),-1.1,
CC(C)c1cc(-c2cc(-c3ccc(Cl)cc3)on2)nc(NC2CCCC2)n1,0.2,
CN(C)CCCNC(=O)c1ccc(-c2ccccc2)cc1,22.0*,TTR inh HuH7=-10.0;TTR up confirm=0.1
O=C(OCc1cn(Cc2ccccc2F)nn1)N1CCOCC1,5.4,
SMILES,TTR transcr act,others
CO[C@H]([C@H](C)/C=C/N(C)C=O)[C@@H](C)C(=O)CC[C@H](C)[C@H](O)[C@H](C)[C@H]1OC(=O)/C=C/C(C)=C/C[C@H](O)C[C@@H]2C=CC[C@@H](C[C@H](OC)C(C)(O)[C@@H](OC)C[C@@H](OC)[C@@H]1C)O2 (stereo not given in full),5.9,
CCCC1CCC2(CC1)CCC2OC(=S)Nc1cccc(C(F)(F)F)c1 (stereo not given),1.5,
C[C@H]1[C@H](NCc2cccnc2)CC[C@@]23CCCN2C(=O)CCC[C@@H]13,0.7,
CC[C@]12c3[nH]c4cc(CCC(=O)N(C)C)ccc4c3CCN1C(=O)[C@@H](CC(=O)NCc1ccc(OC)c(OC)c1)C[C@@H]2C(=O)N1CCN(C(=O)C2CC2)CC1,2.4,
COC(=O)C1=C(C)N=C2SCCC(=O)N2C1c1ccc(C(=O)OC)cc1 (stereo not given),16.0*,TTR inh HuH7=-6.8;TTR up confirm=2.0
COC(=O)[C@]12C[C@H](CC(=O)NCc3cccc4ccccc34)C(=O)N(CCC3=CCCCC3)C1=C[C@H](C1CCCC1)O[C@@H]2C,1.8,
CCc1cc2c(SCC(=O)C(C#N)=C3N(C)c4ccccc4N3C)ncnc2s1,9.9*,TTR inh HuH7=-28.9;TTR up confirm=0.5
C[C@@H]1CCN(C2CC2)S(=O)(=O)c2c(cccc2N2CC[C@@H](O)C2)O1,2.7,
CS(=O)(=O)c1ccc(C(=O)OCC#CCSc2nnc(-c3cccc4ccccc34)o2)cc1,-0.9,
Cc1noc(NC(=O)c2ccccc2C(F)(F)F)c1C#N,11.7*,TTR inh HuH7=-24.9;TTR up confirm=1.3
CCCCOc1ccc(C(=O)n2ccc3ccc(-c4ccc5ccn(Cc6cccc(C(=O)OC)c6)c5c4)cc32)cc1,0.5,
COC(=O)[C@]12C[C@H](CC(=O)NCc3cccs3)C(=O)N(Cc3ccc4c(c3)OCO4)C1=C[C@H](C(C)C)O[C@@H]2C1CC1,-0.2,
O=C(Nc1ccc(F)cc1)OCc1cn(Cc2cc(F)ccc2F)nn1,1.7,
Cc1ccccc1Cn1cc(COC(=O)NCCc2c[nH]c3ccccc23)nn1,1.3,
CCCCCCCCN1C(=O)N(Cc2ccc(OC)cc2)S(=O)(=O)c2ccc(F)cc21,-1.1,
CN(C)[C@H]1CCN(c2ccc3c(c2)O[C@H]2CCN(C2)S3(=O)=O)C1,-0.8,
COC(=O)[C@]12C[C@H](CC(=O)NCCC(C)C)C(=O)N(Cc3cccc4ccccc34)C1=C[C@H](COCc1ccccc1)O[C@@H]2C,-0.1,
Cc1ccc(S(=O)(=O)N2[C@@H](c3ccc(F)cc3)C(C(=O)O)=CC[C@H]2c2cccc(Cl)c2)cc1,1.1,
CC(C)CCCCCCCCc1cccc(O)c1C(=O)O,-0.7,
CCOCCCNS(=O)(=O)c1ccc(OC)c(Cl)c1Cl,11.9*,TTR inh HuH7=-21.1;TTR up confirm=-0.7
CCCOc1ccc(-c2cc(C(C)=O)c3n(c2=O)CCC3)cc1,-2.5,
Cn1nnnc1SCc1nc2ccccc2[nH]1,-0.8,
CC1(C)COC(c2ccccc2Cl)OC1,0.1,
CCCCc1ccc(-c2noc(CCC(=O)NCC)n2)cc1,-1.4,
COc1cccc(NC(=O)NC2CCCCN(Cc3ccccc3C)C2=O)c1 (stereo not given),-2.9,
SMILES,TTR transcr act,others
C#CCNC(=O)C[C@H]1C[C@@]2(C(=O)OC)C(=C[C@H](C3CCCC3)O[C@@H]2C)N(Cc2ccco2)C1=O,5.0,
CCn1c(NCc2ccc3c(c2)OCO3)nc2ccccc21,6.2,
C/C=C/C(=O)OCC(=O)Nc1ccc(OC)c(OC)c1,0.8,
CC(=O)N1c2ccccc2NC2=C(C(=O)CCC2)C1c1cccnc1 (stereo not given),-0.7,
Cc1cccc(N(C(=O)Cn2nnc3ccccc32)C(C(=O)NCc2ccco2)c2ccncc2)c1C (stereo not given),0.8,
CS(=O)(=O)N(CC(=O)N/N=C/c1cc([N+](=O)[O-])ccc1Cl)c1ccccc1,1.3,
O=C(Cc1ccc(-c2ccccc2)cc1)NCc1ccccc1,-2.2,
O=S1(=O)c2c(cccc2N2CCC[C@H]2CO)O[C@@H]2CCN1C2,1.3,
